# Measured values: PubChem BioAssay (Tox21)
# Inconclusive results are not listed. Where a call stands in place of a potency, no number is given. Active and inactive are the calls of the source. Unless noted, calls follow the shape of the full dose curve.
# Columns and labels:
# [1] = Nuclear factor erythroid 2-related factor 2/antioxidant responsive element (Nrf2/ARE) small molecule agonists: qHTS cell viability counter screen in human keratinocytes (AID 1919968; active = well fitted curve in the direction sought with a large enough effect in the repeat runs; an effect the other way counts as inactive or inconclusive; also: nearly all actives have a fitted effect of over 55% in size)
# How it was run: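 After a 5 h attachment period, ARE-reporter keratinocytes were dosed with compounds in DMSO and then cultured 23 h at 37 C. Cell viability came from CellTiter-Fluor signal read after a further 1 h.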
# [2] = Nuclear factor erythroid 2-related factor 2/antioxidant responsive element (Nrf2/ARE) small molecule agonists: luciferase reporter gene qHTS assay in human keratinocytes (AID 1919969); also: nearly all actives have a fitted effect of over 35% in size; also: potency is read from the fitted curve at half-maximal effect
# [3] = target: Gonadotropin-releasing hormone receptor (Homo sapiens) (UniProt P30968); test: Human gonadotropin-releasing hormone receptor (GnRHR) small molecule agonists, calcium flux assay in GnRHR-HEK293 cells (AID 1920063); also: nearly all actives have a fitted effect of over 35% in size
# How it was run: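 We seeded human GnRHR-expressing HEK293 cells for 18 hours, loaded them with calcium dye for an hour at 37 C, added test compounds, and recorded fluorescence intensity kinetically for three minutes.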
# [4] = target: KiSS-1 receptor (Homo sapiens) (UniProt Q969F8); test: Human kisspeptin (KISS1R) small molecule agonists, calcium flux assay in KISS1R-HEK293 cells (AID 1920064; active = well fitted curve in the direction sought with a large enough effect in the repeat runs; an effect the other way counts as inactive or inconclusive)
# How it was run: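 Kinetic calcium assay, 1 s sampling over 3 min at Ex/Em 480/540, in HEK293 cells engineered with human KISS1R; compounds delivered in DMSO after 1 h dye loading.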
# [5] = G protein-coupled receptor (GPCR) small molecule agonists, calcium flux assay: HEK293 wild type cell line counter screen (AID 1920065)
# How it was run: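 Calcium-sensitive dye, loaded 1 h at 37 C into cells cultured 18 h, reports compound-evoked calcium release as fluorescence (Ex/Em 480/540), measured over 3 min. Agonist mode; 15-point titrations, triplicate.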
# [6] = p53 small molecule agonists, cell-based qHTS assay with human liver microsomes: qHTS cell viability counter screen (AID 1963579); also: nearly all actives have a fitted effect of over 45% in size
# How it was run: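 Cells carrying the p53 response-element beta-lactamase reporter are treated for 16 h at 37 C with test compounds in the presence of human liver microsomes and NADPH (both 0.5 mg/mL final); ATP-based CellTiter-Glo luminescence then reports viability.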
# [7] = p53 small molecule agonists, cell-based qHTS assay with rat liver microsomes: qHTS cell viability counter screen (AID 1963580); also: nearly all actives have a fitted effect of over 45% in size
# How it was run: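 HCT-116 p53RE-bla, 4,000 cells/well, 5 h pre-incubation; cpd + rat liver microsomes 0.5 mg/mL + NADPH 0.5 mg/mL (final); 16 h, 37 C; CellTiter-Glo, 30 min RT; luminescence.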
# [8] = p53 small molecule agonists, cell-based qHTS assay: qHTS cell viability counter screen (AID 1963581); also: nearly all actives have a fitted effect of over 45% in size
# How it was run: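 Following 5 h attachment, HCT-116 p53RE-bla cells took up compound for 16 h at 37 C; the reporter was read with B/G FRET substrate (2 h RT), and viability then via CellTiter-Glo ATP luminescence.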
# [9] = p53 small molecule agonists, cell-based qHTS assay (AID 1963582; active = well fitted activation curve with a large enough effect in the signal ratio in the repeat runs, not every such curve was filed as active; the % refers to the signal ratio; also: potency is read from the fitted curve at half-maximal effect)
# How it was run: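 In this cell-based concentration-response screen, a p53 response element drives beta-lactamase; cells received DMSO-borne compounds after 5 h culture and were incubated a further 16 h before FRET substrate development.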
# [10] = target: 5-hydroxytryptamine receptor 2A (Homo sapiens) (UniProt P28223); test: 5-hydroxytryptamine receptor 2A (HTR2A) small molecule antagonists, cell-based qHTS assay (AID 1963586); also: nearly all actives have a fitted effect of over 45% in size; also: potency is read from the fitted curve at half-maximal effect
# How it was run: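 Antagonist-mode intracellular calcium assay: DOI (4 nM) added after 5 min compound pre-incubation at room temperature to dye-loaded HTR2A-CHO cells. Fluorescence followed for 3 min, sampled every second.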
# [11] = target: 5-hydroxytryptamine receptor 2A (Homo sapiens) (UniProt P28223); test: 5-hydroxytryptamine receptor 2A (HTR2A) small molecule agonists, cell-based qHTS assay (AID 1963587); also: nearly all actives have a fitted effect of over 30% in size
# How it was run: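 Kinetic calcium-flux fluorescence (2 min, 1 sec intervals) after compound addition in agonist mode. HTR2A-CHO cells were cultured 18 h, then dye-loaded 1 h at 37 C.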
# [12] = target: Muscarinic acetylcholine receptor M1 (Homo sapiens) (UniProt P11229); test: Cholinergic receptor muscarinic 1 (CHRM1) small molecule agonists, cell-based qHTS assay (AID 1963589); also: nearly all actives have a fitted effect of over 35% in size
# How it was run: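 Measures agonist-induced intracellular calcium rise. Stable human CHRM1 CHO line, 1 h dye load at 37 C, compounds from DMSO, kinetic fluorescence read.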
# [13] = cAMP Responsive Elements (CRE) small molecule agonists, cell-based qHTS assay (AID 1963590)
# How it was run: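 A CRE-responsive beta-lactamase reporter in HEK 293T cells was used. Treatment ran 3 h at 37 C; detection used LiveBLAzer B/G FRET substrate for 2 h at room temperature.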
# [14] = target: Beta-2 adrenergic receptor (Homo sapiens) (UniProt P07550); test: Adrenergic beta2 receptor (ADRB2) small molecule antagonists, cell-based qHTS assay (AID 1963592); also: series mostly up to about 92 µM; nearly all actives have a fitted effect of over 50% in size
# How it was run: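 Cells (CHO, stable ADRB2 overexpression) incubated 18-20hr at 37C; compounds added from DMSO; agonist mix (1nM isoproterenol, 100uM IBMX, 25uM Ro-20-1724) added; 0.5hr RT; d2-cAMP and anti-cAMP-cryptate added; 1hr RT; 665/615 nm read.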
# [15] = target: D(2) dopamine receptor (Homo sapiens) (UniProt P14416); test: Dopamine D2 receptor (DRD2) small molecule agonists, cell-based qHTS assay (AID 1963594); also: nearly all actives have a fitted effect of over 35% in size
# How it was run: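 cAMP accumulation in DRD2-HEK293 cells measured by HTRF after 1 h detection; compounds added 10 min before NKH477 (200nM […]) forskolin-analogue stimulation, 30 min at room temperature, with Ro20-1724 present at 0.1 mM final.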
# [16] = target: D(2) dopamine receptor (Homo sapiens) (UniProt P14416); test: Dopamine D2 receptor (DRD2) small molecule antagonists, cell-based qHTS assay (AID 1963595; active = well fitted inhibition curve with a large enough effect in the signal ratio in the repeat runs, with a control signal flat; the % refers to the signal ratio)
# How it was run: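 Human DRD2 antagonist qHTS measuring cAMP by HTRF. The cells are exposed to compound for 10 min, then to NKH477 (200 nM) and quinpirole (12 nM) for 30 min at RT, with Ro20-1724 (0.1 mM) present throughout.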
# [17] = target: Muscarinic acetylcholine receptor M1 (Homo sapiens) (UniProt P11229); test: Cholinergic receptor muscarinic 1 (CHRM1) small molecule antagonists, cell-based qHTS assay (AID 1963588); also: nearly all actives have a fitted effect of over 40% in size
# How it was run: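 CHRM1-CHO calcium-flux assay, antagonist mode. Cells were seeded 18 h, dye-loaded 1 h at 37 C and given compound for 5 min at RT, then acetylcholine was added at 50nM. FDSS fluorescence was read 3 min; 15 concentrations, three runs.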
# [18] = cAMP Responsive Elements (CRE) small molecule antagonists, cell-based qHTS assay (AID 1963591; active = well fitted inhibition curve with a large enough effect in the signal ratio in the repeat runs, not every such curve was filed as active; the % refers to the signal ratio)
# How it was run: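 HEK293T cells carrying a CRE-driven beta-lactamase reporter receive compound and NKH477 (0.25 uM final) for 3 h. Fluorescence from LiveBLAzer B/G FRET substrate is read after 2 h at room temperature.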
# [19] = target: Beta-2 adrenergic receptor (Homo sapiens) (UniProt P07550); test: Adrenergic beta2 receptor (ADRB2) small molecule agonists, cell-based qHTS assay (AID 1963593);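 also: CHO cells stably overexpressing human ADRB2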
# How it was run: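 CHO cells stably over-expressing ADRB2 were plated overnight at 37C, then dosed with compounds plus a stimulation mix containing 100uM IBMX and 25uM Ro-20-1724 for 0.5hr at room temperature. cAMP was measured by HTRF competition, 1hr.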
# [20] = p53 small molecule agonists, cell-based qHTS assay with rat liver microsomes (AID 1963578)
# How it was run: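 Read-out is beta-lactamase reporter fluorescence (LiveBLAzer, 2 h, room temperature, dark) in p53RE-bla cells treated 16 h at 37 C with compound, rat liver microsomes and NADPH, both 0.5 mg/mL final.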
# Chain of 5-hydroxytryptamine receptor 2A (Homo sapiens) (P28223 whole entry, looked up): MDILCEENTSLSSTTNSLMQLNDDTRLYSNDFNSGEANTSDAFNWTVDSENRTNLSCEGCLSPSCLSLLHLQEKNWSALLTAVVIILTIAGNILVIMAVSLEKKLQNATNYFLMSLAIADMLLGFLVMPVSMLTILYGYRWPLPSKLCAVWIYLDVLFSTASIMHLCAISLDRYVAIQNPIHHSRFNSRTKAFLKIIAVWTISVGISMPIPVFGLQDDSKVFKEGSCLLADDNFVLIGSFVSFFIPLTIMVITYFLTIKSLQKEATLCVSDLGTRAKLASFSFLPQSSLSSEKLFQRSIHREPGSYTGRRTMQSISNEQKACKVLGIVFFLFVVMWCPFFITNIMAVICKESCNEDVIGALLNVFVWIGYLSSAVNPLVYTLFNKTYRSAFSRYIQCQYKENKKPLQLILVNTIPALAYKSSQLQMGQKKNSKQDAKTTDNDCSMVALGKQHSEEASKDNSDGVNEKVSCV
# Chain of KiSS-1 receptor (Homo sapiens) (Q969F8 whole entry, looked up): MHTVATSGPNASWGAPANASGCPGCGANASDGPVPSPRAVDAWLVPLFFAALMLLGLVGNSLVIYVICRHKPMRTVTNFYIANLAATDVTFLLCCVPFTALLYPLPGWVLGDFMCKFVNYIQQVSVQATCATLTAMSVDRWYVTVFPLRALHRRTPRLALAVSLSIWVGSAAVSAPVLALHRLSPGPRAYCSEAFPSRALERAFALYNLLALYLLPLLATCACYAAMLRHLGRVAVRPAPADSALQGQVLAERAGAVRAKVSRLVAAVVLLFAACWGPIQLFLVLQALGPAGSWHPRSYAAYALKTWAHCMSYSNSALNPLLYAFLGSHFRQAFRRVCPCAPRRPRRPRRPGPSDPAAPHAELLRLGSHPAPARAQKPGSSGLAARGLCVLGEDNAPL
# Chain of Muscarinic acetylcholine receptor M1 (Homo sapiens) (P11229 whole entry, looked up): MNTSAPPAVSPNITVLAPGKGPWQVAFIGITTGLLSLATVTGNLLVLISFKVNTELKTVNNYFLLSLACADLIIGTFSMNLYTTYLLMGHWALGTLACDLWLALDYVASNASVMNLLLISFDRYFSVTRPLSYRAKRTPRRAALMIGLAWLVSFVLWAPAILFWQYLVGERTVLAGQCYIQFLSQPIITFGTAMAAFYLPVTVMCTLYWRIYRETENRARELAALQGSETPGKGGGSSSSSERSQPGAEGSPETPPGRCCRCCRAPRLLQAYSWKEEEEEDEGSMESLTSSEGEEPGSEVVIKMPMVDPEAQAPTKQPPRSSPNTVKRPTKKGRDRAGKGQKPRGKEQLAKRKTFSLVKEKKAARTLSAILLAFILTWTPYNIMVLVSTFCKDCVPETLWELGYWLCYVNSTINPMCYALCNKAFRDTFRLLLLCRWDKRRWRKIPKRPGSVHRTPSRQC
# Chain of D(2) dopamine receptor (Homo sapiens) (P14416 whole entry, looked up): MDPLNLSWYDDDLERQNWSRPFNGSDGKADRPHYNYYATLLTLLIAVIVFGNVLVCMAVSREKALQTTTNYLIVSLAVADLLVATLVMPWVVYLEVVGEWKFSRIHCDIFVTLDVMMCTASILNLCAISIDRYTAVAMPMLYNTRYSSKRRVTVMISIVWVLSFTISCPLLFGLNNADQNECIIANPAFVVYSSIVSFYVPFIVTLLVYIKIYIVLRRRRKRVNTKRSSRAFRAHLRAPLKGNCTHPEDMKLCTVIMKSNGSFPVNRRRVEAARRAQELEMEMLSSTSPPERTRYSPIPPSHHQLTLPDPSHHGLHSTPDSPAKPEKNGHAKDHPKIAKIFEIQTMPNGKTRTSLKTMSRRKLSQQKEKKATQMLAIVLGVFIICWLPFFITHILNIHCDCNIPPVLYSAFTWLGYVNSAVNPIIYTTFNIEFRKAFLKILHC
# Chain of Gonadotropin-releasing hormone receptor (Homo sapiens) (P30968 whole entry, looked up): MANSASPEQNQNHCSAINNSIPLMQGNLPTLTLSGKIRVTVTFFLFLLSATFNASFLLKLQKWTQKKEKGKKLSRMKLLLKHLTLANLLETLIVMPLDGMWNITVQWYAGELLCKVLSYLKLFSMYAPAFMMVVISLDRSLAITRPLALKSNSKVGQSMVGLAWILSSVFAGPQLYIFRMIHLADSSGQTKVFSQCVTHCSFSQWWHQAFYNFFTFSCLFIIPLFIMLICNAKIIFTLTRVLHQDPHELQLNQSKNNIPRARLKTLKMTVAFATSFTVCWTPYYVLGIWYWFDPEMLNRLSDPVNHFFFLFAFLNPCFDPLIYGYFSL
# Chain of Beta-2 adrenergic receptor (Homo sapiens) (P07550 whole entry, looked up): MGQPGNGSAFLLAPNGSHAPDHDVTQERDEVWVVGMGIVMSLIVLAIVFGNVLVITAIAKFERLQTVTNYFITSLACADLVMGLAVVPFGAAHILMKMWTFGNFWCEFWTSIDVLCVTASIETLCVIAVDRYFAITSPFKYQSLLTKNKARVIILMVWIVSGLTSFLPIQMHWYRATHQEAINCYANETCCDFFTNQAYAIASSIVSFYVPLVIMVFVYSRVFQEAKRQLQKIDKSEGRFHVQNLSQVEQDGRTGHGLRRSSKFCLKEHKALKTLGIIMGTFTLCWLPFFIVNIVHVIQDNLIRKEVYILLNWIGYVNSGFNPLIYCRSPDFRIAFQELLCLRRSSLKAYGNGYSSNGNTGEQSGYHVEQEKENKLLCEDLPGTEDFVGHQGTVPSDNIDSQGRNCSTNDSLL
SMILES,Potency [1],Potency [2],Potency [3],Potency [4],Potency [5],Potency [6],Potency [7],Potency [8],Potency [9],Potency [10],Potency [11],Potency [12],Potency [13],Potency [14],Potency [15],Potency [16],Potency [17],Potency [18],Potency [19],Potency [20]
COP(=O)(OC)O/C(=C/Cl)c1cc(Cl)c(Cl)cc1Cl,inactive,51.3 µM (active),inactive,inactive,inactive,inactive,inactive,inactive,inactive,15.8 µM (active),inactive,inactive,inactive,inactive,inactive,inactive,–,–,–,–
CCNP(=S)(OC)O/C(C)=C/C(=O)OC(C)C (stereo not given),inactive,inactive,inactive,inactive,inactive,inactive,inactive,inactive,inactive,inactive,inactive,inactive,inactive,inactive,inactive,inactive,inactive,inactive,inactive,–
O=C(CCl)NCO,inactive,inactive,inactive,inactive,inactive,–,inactive,inactive,inactive,inactive,inactive,inactive,inactive,inactive,–,inactive,inactive,inactive,–,inactive
Oc1ccc(Cl)c(Cl)c1Cl,inactive,inactive,inactive,inactive,inactive,inactive,–,inactive,inactive,inactive,inactive,inactive,–,inactive,inactive,inactive,–,inactive,–,inactive
N#Cc1c[nH]cc1-c1cccc2c1OC(F)(F)O2,inactive,inactive,inactive,inactive,inactive,inactive,inactive,–,14.5 µM (active),inactive,inactive,inactive,–,inactive,–,inactive,inactive,–,–,inactive
OC(c1ccc(F)cc1)(c1cncnc1)c1ccccc1Cl (stereo not given),inactive,inactive,inactive,inactive,inactive,inactive,inactive,inactive,inactive,inactive,inactive,inactive,inactive,inactive,inactive,inactive,inactive,inactive,inactive,–
CC(C)O.CC(C)O.OCCN(CCO)CCO.OCCN(CCO)CCO.[Ti],inactive,inactive,inactive,inactive,inactive,inactive,inactive,inactive,–,inactive,inactive,inactive,inactive,inactive,inactive,inactive,inactive,inactive,inactive,–
CCOP(=S)(OCC)Oc1cc(-c2ccccc2)on1,inactive,inactive,inactive,inactive,inactive,inactive,inactive,inactive,inactive,inactive,inactive,inactive,–,inactive,inactive,inactive,inactive,–,–,–
NNCCO,inactive,inactive,inactive,inactive,inactive,inactive,inactive,inactive,–,inactive,inactive,inactive,inactive,inactive,inactive,inactive,inactive,inactive,inactive,–
CCOP(=S)(OCC)Oc1nc(Cl)n(C(C)C)n1,inactive,inactive,inactive,inactive,inactive,inactive,inactive,inactive,–,inactive,inactive,inactive,inactive,inactive,inactive,inactive,inactive,inactive,inactive,–
CNC(=O)O/N=C(/CSC)C(C)(C)C,inactive,inactive,inactive,inactive,inactive,inactive,inactive,inactive,inactive,inactive,inactive,inactive,inactive,inactive,inactive,inactive,inactive,inactive,inactive,–
COP(=O)(OC)O/C(C)=C/C(=O)N(C)C,inactive,inactive,inactive,inactive,inactive,inactive,inactive,inactive,inactive,–,inactive,inactive,inactive,inactive,inactive,inactive,inactive,inactive,inactive,–
C=CC(=O)OCC,inactive,inactive,inactive,inactive,inactive,inactive,inactive,inactive,–,inactive,inactive,inactive,inactive,inactive,inactive,–,inactive,inactive,inactive,–
CCOC(=O)NC(=S)Nc1ccccc1NC(=S)NC(=O)OCC,inactive,54.5 µM (active),inactive,inactive,inactive,inactive,inactive,–,–,inactive,inactive,inactive,–,inactive,–,inactive,inactive,–,–,inactive
CC(C)(OO)c1ccccc1,inactive,inactive,inactive,inactive,inactive,–,inactive,inactive,inactive,inactive,–,inactive,inactive,inactive,–,inactive,inactive,–,–,inactive
